According to PubChem BioAssay (NCI):
The panel holds about 79,000 compounds, 15% with a hit somewhere; the sample as a whole holds those more often. Active and inactive are the calls of the source. Cut-off read from the data, not from the text of the source: active = growth inhibition above about 70%; inactive = the rest.

Key:
[1] = NCI Yeast Anticancer Drug Screen. Data for the rad52 strain (AID 147);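 note: 0% = growth of vehicle-treated control cultures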; conditions: S. cerevisiae rad52 mutant growth inhibition, hits give high values
How it was run: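 DNA repair-defective yeast; compound exposure; growth scored against vehicle controls.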

[2] = NCI Yeast Anticancer Drug Screen. Data for the wt1 strain (AID 149);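 note: 0% = growth of vehicle-treated wt1 cultures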; conditions: S. cerevisiae wt1 strain (SPY 50644) growth inhibition, hits give high values
How it was run: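 Yeast wt1 strain exposed to compounds; growth inhibition measured relative to vehicle-treated controls.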

[3] = NCI Yeast Anticancer Drug Screen. Data for the rad50EPP+ strain (AID 151);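 note: 0% = growth of vehicle-treated control cultures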; conditions: S. cerevisiae rad50 mutant strain, hits give high values
How it was run: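 rad50EPP+ yeast treated with test compounds. Readout: growth vs vehicle control.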

[4] = NCI Yeast Anticancer Drug Screen. Data for the mgt1 strain (AID 153); conditions: S. cerevisiae mgt1 mutant growth inhibition, hits give high values
How it was run: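 Growth inhibition relative to vehicle controls was scored for the mgt1 yeast strain after compound exposure.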

[5] = NCI Yeast Anticancer Drug Screen. Data for the rad50 strain (AID 155);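 note: 0% = growth of vehicle-only cultures of the same strain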; conditions: S. cerevisiae rad50 strain growth inhibition, hits give high values
How it was run: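 Yeast carrying a defined DNA repair defect were exposed to test compounds, and growth was compared with vehicle-treated controls to give percent inhibition.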

[6] = NCI Yeast Anticancer Drug Screen. Data for the mec2-1 strain (AID 157); conditions: S. cerevisiae mec2-1 strain, hits give high values
How it was run: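 Growth inhibition is read against vehicle-treated controls after compound exposure of the mec2-1 yeast strain, which is defective in DNA damage repair or cell cycle control.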

[7] = NCI Yeast Anticancer Drug Screen. Data for the rad14 strain (AID 159);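 note: 0% = growth of vehicle-treated control cultures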; conditions: S. cerevisiae rad14 strain growth inhibition, hits give high values
How it was run: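 Yeast cells carrying a defined DNA-repair defect were exposed to compounds, and growth inhibition was calculated relative to vehicle-treated control cultures.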

[8] = NCI Yeast Anticancer Drug Screen. Data for the sgs1 mgt1 strain (AID 161);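 note: 0% = growth of cultures given vehicle only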; conditions: S. cerevisiae sgs1 mgt1 strain, hits give high values
How it was run: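 Compounds are added to genetically altered yeast, and growth is compared with cultures given vehicle alone to give percent inhibition.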

[9] = NCI Yeast Anticancer Drug Screen. Data for the CLN2oe strain (AID 163);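 note: 0% = growth of vehicle-only control cultures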; conditions: S. cerevisiae CLN2oe strain, hits give high values
How it was run: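 Compound-treated yeast; growth vs vehicle ctrl = % inhibition. Genetically altered strain (cell-cycle control).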

[10] = NCI Yeast Anticancer Drug Screen. Data for the cln2 rad14 strain (AID 165);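 note: 0% = growth equal to vehicle treated cultures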; conditions: S. cerevisiae cln2 rad14 strain, hits give high values
How it was run: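 Growth inhibition, relative to vehicle-treated controls, is the read-out. The test organism is a yeast strain with defined genetic alterations, cln2 rad14.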

[11] = NCI Yeast Anticancer Drug Screen. Data for the bub3 strain (AID 167); conditions: S. cerevisiae bub3 mutant strain, hits give high values
How it was run: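 Compounds were applied to a genetically altered yeast strain carrying a cell-cycle control defect. Growth inhibition was scored against vehicle-treated controls.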

[12] = NCI Yeast Anticancer Drug Screen. Data for the wt2 strain (AID 169);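 note: 0% = growth of vehicle-treated yeast cultures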; conditions: S. cerevisiae wt2 strain growth inhibition, hits give high values
How it was run: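 Compound exposure of yeast; growth compared with vehicle controls; inhibition reported.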

[13] = NCI Yeast Anticancer Drug Screen. Data for the mlh1 strain (AID 171);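 note: 0% = growth of vehicle-treated control cultures of the same strain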; conditions: S. cerevisiae mlh1 strain growth inhibition, hits give high values
How it was run: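 Compounds are applied to a genetically altered yeast strain, and its growth is compared with that of vehicle-treated cultures to give percent inhibition.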

[14] = NCI Yeast Anticancer Drug Screen. Data for the sgs1 strain (AID 173);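 note: 0% = growth of vehicle-only control cultures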; conditions: S. cerevisiae sgs1 mutant, hits give high values
How it was run: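 Compounds applied to genetically altered yeast; growth compared with vehicle-treated cultures to give % inhibition.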

[15] = NCI Yeast Anticancer Drug Screen. Data for the mlh1 rad18 strain (AID 175); conditions: S. cerevisiae mlh1 rad18 strain growth inhibition, hits give high values
How it was run: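 Cells of a genetically altered yeast strain, deficient in DNA damage repair, were treated with compound. Their growth was then compared with that of vehicle-treated cultures to give inhibition.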

[16] = NCI Yeast Anticancer Drug Screen. Data for the rad18 strain (AID 177); conditions: S. cerevisiae rad18 mutant growth inhibition, hits give high values
How it was run: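 Compounds are applied to a repair-deficient yeast strain, and growth is compared with that of vehicle-treated cultures to give percent inhibition.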

[17] = at 5.0 µM (retest, dose inferred, filed as 0.5)
[18] = at 50.0 µM (retest, dose inferred, filed as 5.0)

Measured: growth inhibition

CC1CCC2(NC1)OC1CC3C4CCC5CC(OC6OC(CO)C(OC7OC(CO)C(O)C(OC8OCC(O)C(O)C8O)C7OC7OC(CO)C(O)C(O)C7O)C(O)C6O)CCC5(C)C4CCC3(C)C1C2C (stereo not drawn)
inactive: [1]; at 1.2 µM 30% | [1]; at 3.7 µM 8% | [1]; at 11.0 µM 12% | [1]; at 33.0 µM 0% | [2]; at 1.2 µM -6% | [2]; at 3.7 µM -15% | [2]; at 11.0 µM -18% | [2]; at 33.0 µM -17% | [2]; at 100.0 µM 40% | [3]; at 1.2 µM 21% | [3]; at 3.7 µM 3% | [3]; at 11.0 µM 8% | [3]; at 33.0 µM 13% | [3]; at 100.0 µM 27% | [4]; at 1.2 µM -2% | [4]; at 3.7 µM -10% | [4]; at 11.0 µM -11% | [4]; at 33.0 µM -11% | [4]; at 100.0 µM 44% | [5]; at 1.2 µM -2% | [5]; at 3.7 µM -16% | [5]; [17] 1% | [5]; at 11.0 µM -14% | [5]; at 33.0 µM -6% | [5]; at 50.0 µM 28.9% | [5]; at 100.0 µM 62% | [6]; at 1.2 µM 13% | [6]; at 3.7 µM -14% | [6]; [17] 13% | [6]; at 11.0 µM -15% | [6]; at 33.0 µM 2% | [6]; at 50.0 µM 6.1% | [6]; at 100.0 µM 14% | [7]; at 1.2 µM 18% | [7]; at 3.7 µM 6% | [7]; at 11.0 µM -5% | [7]; at 33.0 µM -18% | [8]; [17] 1% | [8]; at 50.0 µM -24.1% | [9]; at 1.2 µM -15% | [9]; at 3.7 µM -14% | [9]; at 11.0 µM -10% | [9]; at 33.0 µM -4% | [9]; at 100.0 µM 46% | [10]; [17] -19% | [10]; [18] 68% | [10]; at 50.0 µM 28.8% | [11]; at 1.2 µM 0% | [11]; at 3.7 µM -19% | [11]; [17] 10% | [11]; at 11.0 µM -27% | [11]; at 33.0 µM -10% | [11]; at 50.0 µM 11.1% | [11]; at 100.0 µM 45% | [12]; at 1.2 µM -7% | [12]; at 3.7 µM -20% | [12]; at 11.0 µM -22% | [12]; at 33.0 µM -11% | [13]; at 1.2 µM -4% | [13]; at 3.7 µM -5% | [13]; at 11.0 µM -8% | [13]; at 33.0 µM -12% | [14]; at 1.2 µM 2% | [14]; at 3.7 µM 0% | [14]; at 11.0 µM 2% | [14]; at 33.0 µM -4% | [14]; at 100.0 µM 61% | [15]; [17] 59% | [16]; at 1.2 µM 4% | [16]; at 3.7 µM -19% | [16]; at 11.0 µM -14% | [16]; at 33.0 µM -25% | [16]; at 100.0 µM 61%
active: [1]; at 100.0 µM 76% | [5]; [18] 98% | [6]; [18] 97% | [7]; at 100.0 µM 77% | [8]; [18] 93% | [11]; [18] 74% | [12]; at 100.0 µM 99% | [13]; at 100.0 µM 90% | [15]; [18] 97% | [15]; at 50.0 µM 87.6%
